# Results as given in the supplement of paper PMC6555819.
# Columns and labels:
# Test in all cases: PBM binding z-score (relative to random genomic background probes); higher = stronger binding; sequences stand for … in GC…GCGATTGACAGCGTAGAATGAAGG
# [1] = tested on: FXR:RXRa (NR concentration 270 nM, RXRa partner concentration 90 nM)
# Method in brief: (§1)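 The probes on custom Agilent 4×180K protein-binding microarrays were double-stranded, with 34-nt variable regions bearing direct-repeat seeds, single-nucleotide variants, half-site ablations and random human genomic background sequences. Incubation lasted 1 h with ligand-free nuclear receptor dimers in PBS pH 7.4, 2% milk, 0.02% Triton X-100, 1 mM DTT, 0.2 mg/mL BSA and 0.4 mg/ml salmon testes DNA. Antibodies against each partner (one per run) detected bound dimers, and fluorescence scans were regression-normalized. Binding z-scores take the random background probes as reference.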
# [2] = tested on: LXRa:RXRa (NR concentration 270 nM, RXRa partner concentration 90 nM)
# Method in brief: as §1
# [3] = tested on: LXRa homodimer (NR concentration 270 nM)
# Method in brief: as §1
# [4] = tested on: LXRb:RXRa (NR concentration 270 nM, RXRa partner concentration 90 nM)
# Method in brief: as §1
# [5] = tested on: LXRb homodimer (NR concentration 270 nM)
# Method in brief: as §1
# [6] = tested on: PPARa:RXRa (NR concentration 270 nM, RXRa partner concentration 90 nM)
# Method in brief: as §1
# [7] = tested on: PPARg:RXRa (NR concentration 180 nM, RXRa partner concentration 90 nM)
# Method in brief: as §1
# [8] = tested on: PPARg:RXRa 270nM:90nM, anti-RXR (NR concentration 270 nM, RXRa partner concentration 90 nM)
# Method in brief: as §1
# [9] = tested on: PPARg:RXRa 30nM:10nM, anti-RXR (NR concentration 30 nM, RXRa partner concentration 10 nM)
# Method in brief: as §1
# [10] = tested on: PPARg:RXRa 90nM:30nM, anti-RXR (NR concentration 90 nM, RXRa partner concentration 30 nM)
# Method in brief: as §1
# [11] = tested on: PPARg:RXRa DBDmut IVT, anti-RXR (DBD mutation: RXRa K156A/R161A, NR concentration 270 nM, RXRa partner concentration 90 nM)
# Method in brief: as §1
# [12] = tested on: PPARg:RXRa IVT, anti-PPARg (NR concentration 270 nM, RXRa partner concentration 90 nM)
# Method in brief: as §1
# [13] = tested on: PPARg DBDmut:RXRa IVT, anti-PPARg (DBD mutation: PPARg1 K132A/R137A, NR concentration 270 nM, RXRa partner concentration 90 nM)
# Method in brief: as §1
# [14] = tested on: PPARg DBDmut IVT, anti-PPARg (DBD mutation: PPARg1 K132A/R137A, NR concentration 270 nM)
# Method in brief: as §1
# [15] = tested on: PPARg homodimer (NR concentration 180 nM)
# Method in brief: as §1
# [16] = tested on: PXR:RXRa (NR concentration 270 nM, RXRa partner concentration 90 nM)
# Method in brief: as §1
# [17] = tested on: PXR homodimer (NR concentration 270 nM)
# Method in brief: as §1
# [18] = tested on: RARa:RXR (NR concentration 270 nM, RXRa partner concentration 90 nM)
# Method in brief: as §1
# [19] = tested on: RARa homodimer (NR concentration 270 nM)
# Method in brief: as §1
# [20] = tested on: RARb:RXRa (NR concentration 270 nM, RXRa partner concentration 90 nM)
# Method in brief: as §1
Sequence,PBM binding z-score [1],PBM binding z-score [2],PBM binding z-score [3],PBM binding z-score [4],PBM binding z-score [5],PBM binding z-score [6],PBM binding z-score [7],PBM binding z-score [8],PBM binding z-score [9],PBM binding z-score [10],PBM binding z-score [11],PBM binding z-score [12],PBM binding z-score [13],PBM binding z-score [14],PBM binding z-score [15],PBM binding z-score [16],PBM binding z-score [17],PBM binding z-score [18],PBM binding z-score [19],PBM binding z-score [20]
CCTCGGAGGACAACAGGAGGTCAGACCTGCCAGA,0.836,2.12,2.37,1.52,-0.492,1.96,0.605,0.0936,-0.634,-0.359,0.294,0.546,-0.564,-0.997,1.43,2.11,0.241,2.19,0.183,2.89
ACAGACAGATGAGTGAAGGTAACTCAGCTGGACG,0.536,-0.0158,-0.336,-0.328,-0.174,-0.0253,0.883,0.561,0.259,0.0616,-0.101,0.00181,0.781,0.138,0.692,-0.0478,0.186,0.101,0.524,-0.14
CCAGACAGGTGAAAGGTAACACAGTCTGGTACGC,0.883,0.799,-0.29,0.919,-0.313,3.54,5.85,6.13,4.72,6.42,2.09,3.4,-0.472,-0.499,0.837,1.29,-0.0519,1.69,0.436,1.36
CCTTACGGGTCACTGACATGTTATAGCATTTGGA,5.55,3.84,0.306,3.54,0.233,5.2,4.42,4.66,2.21,3.45,3.55,4.1,1.46,0.945,1.83,3.22,0.262,4.06,1.38,4.06
GCTAGTTGGTCAGTAAAAGGTAACACACCGGTCG,0.0852,0.248,0.0445,0.107,-0.224,0.694,0.783,0.945,0.0648,0.29,0.651,0.622,-0.712,0.0528,0.535,0.2,0.0944,0.372,0.548,1.03
TCATATAGGTAATACAGGTGAAACTCGGCATCTA,1.07,1.41,0.63,1.14,0.362,2.28,1.85,2.56,3.88,3.33,4.14,3.73,1.2,0.856,1.01,0.879,0.269,1.17,1.3,0.809
CCTATTAGTTGACCATAAGGGCAACTGAAGCTCG,1.03,0.424,0.44,0.496,0.545,0.479,0.379,0.673,0.177,0.597,0.175,0.85,0.663,0.553,1.38,1,0.613,0.807,1.39,1.73
TCTGATAGGTCAACGATGGTCAGCTAATCTGCTA,5.29,4.83,0.975,3.31,0.737,4.76,3.47,4.48,3.79,4.21,3.63,3.48,0.759,0.735,2.17,3.01,-0.308,3.7,1.12,4.44
CTCGAAAGGTCGTGCTCAGGTGCGTATACCAAAC,4.69,3.72,0.109,2.86,-0.0235,4.57,1.84,3.16,0.473,2.05,0.285,1.52,0.6,0.566,0.856,3.09,0.43,3.46,-0.163,3.75
TCTGCTAGGTCAGTGGGTCAGCTAACGAGCTGCC,1.49,1.09,-0.548,0.738,0.0153,3.41,5.03,4.53,2.11,3.51,4.42,5.76,0.364,-0.282,1.24,0.857,-0.958,2.11,-0.00938,3.77
ATCTCTAGGTAACTAGTTCAGTGAAAGAGAGGAC,0.133,0.11,-0.0189,0.143,0.75,0.794,0.87,0.974,0.417,0.722,2.81,2.6,1.49,0.893,0.154,0.527,0.481,0.382,0.388,0.464
ACTATTAGTTGAGACGAGTGCAACCGATAGGTTG,-0.26,-0.238,-0.221,-0.356,-0.0624,-0.254,0.511,0.0303,-0.299,-0.303,0.000618,0.0242,0.728,0.584,0.204,1.96,0.737,0.0877,-0.0239,0.0996
GGAACGAGGGCAAGTTGCTAGCAGAGTTTGATGG,0.687,0.359,-0.44,0.0629,-0.392,1.48,0.841,1.04,-0.453,0.0808,3.85,2.46,-0.00966,-0.739,-0.336,0.59,0.303,0.0596,-0.257,2.52
GCTAGCAGGCCATTTGGGTCATTCAATGACGGGC,0.317,0.0338,-0.598,0.324,-1.08,1.47,0.533,0.233,-0.872,-0.17,2.06,2.04,-1.48,-1.11,-0.184,0.822,0.976,0.854,-0.862,1.28
